# HCMV antiviral: human cytomegalovirus inhibition | HFF cells, HCMV-luciferase reporter, 72 h; active compounds read low | activity change, negative = inhibition, % at 57.5 µM | 410,000 compounds, 4.5% hits | AID 1259415; in the data active means activity change below about -60%; inconclusive means no clear call, values can overlap the other calls; inactive means above about -39%
#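 Cell-based, HFFs, 1000 cells/well, 16 h 37C; cpds in DMSO + HCMV-luc, MOI 1 PFU/cell; 72 h 37C; OneGlo luminescence after 5 min RT; norm. to buffer vs Salinomycin 10uM.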
# Vaccinia mCherry: vaccinia inhibition (mCherry reporter); Vaccinia virus mCherry reporter infection, fluorescence; Potency, µM (series often up to 36.5 µM), without a hit: at the top dose activity change, negative = inhibition, usual class: inhibitors; 310,000 compounds, 0.63% hits; AID 720579; calls by dose curve; tested in A549 cells; further: potency means the concentration at half of the fitted maximal effect; nearly all actives have a fitted effect of over 35% in size
# FMDV antiviral: foot and mouth disease virus antiviral activity | FMDV antiviral cell-based qHTS | Potency, µM (series often up to 57.9 µM), without a hit: at the top dose activity change, negative = inhibition, actives largely listed as inhibitors | 410,000 compounds, 1.2% hits | AID 1159524; calls by dose curve; tested in HEK293T cells; further: read-out not given here; potency means the concentration at half of the fitted maximal effect; nearly all actives have a fitted effect of over 45% in size
# Vaccinia Venus: vaccinia inhibition (Venus reporter). Vaccinia virus Venus reporter expression, fluorescence. Potency, µM (top dose mostly 36.5 µM), inactives show top-dose activity change, negative = inhibition, actives largely listed as inhibitors. 330,000 compounds, 0.46% hits. AID 720580; calls by dose curve; tested in A549 cells; further: potency means the concentration at half of the fitted maximal effect; nearly all actives have a fitted effect of over 30% in size
# HCV inh: HCV inhibition; Huh7.5.1 HCVcc-Cre infection, luciferase reporter, 44 h; Potency, µM (top dose mostly 41.8 µM), without a hit: at the top dose activity change, negative = inhibition, usual class: inhibitors; 340,000 compounds, 3.4% hits; active means well fitted inhibition curve with a large enough effect; inconclusive means small, poorly fitted or top-dose-only effect, or another doubt; inactive means no such curve, though single readings can be large or run the other way; further: potency means the concentration at half of the fitted maximal effect
#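 HCVcc-Cre virus at an moi near 0.5 was added right after compound to cells cultured 4 h from seeding (1,000 cells/well). Luciferase activity was determined 44 h later, 15 min after substrate addition at RT.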
# * = called active by the depositor; i = inactive; ? = inconclusive; nt = no result given. This is a sample that favours compounds with a hit; in the whole collection about 7.3% have one here. On the % scale 0 is the no-effect control and ±100 the full control effect.
SMILES,HCMV antiviral,Vaccinia mCherry,FMDV antiviral,Vaccinia Venus,HCV inh
O=C(CNc1cc(S(=O)(=O)N2CCCC2)ccc1OCC(F)(F)F)Nc1ccc(SC(F)F)cc1,-63.1*,?,-23.8%,?,?
CC1=C(c2ccc(F)cc2)S(=O)(=O)N=C1N1CCC(C(=O)NCCc2cccc(C)c2)CC1,-6.5,-15.5%,-17.6%,-7.6%,nt
CCN(CC)C(=O)c1ccc2nc(-c3ccccc3)c(-c3ccccc3)nc2c1,-23.6,-11.1%,-1.9%,-2.6%,3.2%
COc1ccc(C2Nc3ccccc3C(=O)N2Cc2ccccc2)cc1COc1ccccc1F (configuration not stated),nt,19.1%,nt,-14.3%,nt
CN(Cc1cccc(-c2ccncc2)c1)C(=O)Oc1ccccc1Cl,nt,i,20µM*,-11.7%,nt
CCN(CC(=O)NCc1cccs1)C(=O)CCCOc1ccc(C(C)(C)C)cc1,-104.8*,-7.2%,-19.3%,-17.9%,?
Cc1sc(NC(=O)c2ccco2)c(C(c2cccnc2)N2CCCC2)c1C (configuration not stated),-62.0*,nt,1.7%,nt,12.6µM*
Cc1ccc(NC(=O)COc2ccccc2C(N)=O)cc1S(=O)(=O)N1CCCCCC1,-90.6*,nt,25.1µM*,nt,5.01µM*
O=C(c1ccc2c(=O)n(CCc3ccccc3)c(=O)[nH]c2c1)N1CCN(c2ccccc2)CC1,nt,-4.1%,-26.1%,-1.7%,-27.1%
CCOc1ccc(-c2nc(C#N)c(N3CCN(C)CC3)o2)cc1,-61.2*,-8.7%,-2.4%,-18.0%,?
CCOC(=O)Cc1ccc(NC(=O)N(Cc2ccc(CC)cc2)Cc2cn[nH]c2-c2ccc(OC)cc2)cc1,-1.6,-7.5%,-16.5%,-17.2%,nt
Cc1ccc(-n2nc3c(=O)n(CCCC(=O)NCC(C)c4ccccc4)nc(C)c3c2C)cc1 (configuration not stated),-11.5,nt,?,nt,22.4µM*
CCOC(=O)C1=C(C)NC(SCC(=O)Nc2cc(C)on2)=C(C#N)C1c1cccs1 (configuration not stated),-33.3,-24.8%,nt,-16.4%,10µM*
O=C(Nc1ccc([N+](=O)[O-])cc1)N1CCc2ccccc2C1,6.3,-3.3%,33.4%,-17.8%,10µM*
Cn1c(=O)n(C)c2cc([N+](=O)[O-])c(N3CCN(C(=O)c4ccccc4Cl)CC3)cc21,-77.7*,-14.6%,nt,-16.2%,?
O=C(Cn1cc(C(=O)C(F)(F)F)c2ccccc21)N1CCCCCC1,55.0,1.8%,49.6%,4.1%,nt
CCCNC(=O)Cn1c(=O)/c(=C/c2ccc(-c3ccc([N+](=O)[O-])cc3)o2)s/c1=C\C(=O)C(C)(C)C,-95.7*,?,-1.0%,58.6%,?
COc1ccc(Nc2ncnc3c2nc2n3CCCC2)cc1Cl,172.7,-0.3%,14.4%,-15.6%,nt
COc1cc(C2c3cc4c(cc3CC3COC(=O)N32)OCO4)cc(OC)c1OC (configuration not stated),-88.3*,?,-7.9%,?,-10.3%
Brc1c(-c2ccccc2)nc2n1Cc1ccccc1-2,-83.9*,i,-12.8%,-11.7%,?
Cc1cc([N+](=O)[O-])ccc1NC(=O)Nc1ccc(F)cc1F,?,i,?,-16.0%,3.55µM*
Cc1noc(C)c1C(=O)N1CCC2(CCCN(C(=O)Nc3cccc(F)c3)C2)CC1,nt,nt,-9.9%,nt,nt
Cc1cc(NCCCn2ccnc2)n2ncc(-c3ccc(Cl)cc3)c2n1,14.1,12.6µM*,2.8%,?,7.08µM*
CCOc1ccc(S(=O)(=O)n2cc(-c3ccc(F)cc3)c(N)n2)cc1,-20.0,nt,-5.0%,nt,?
CCNC(=O)CC1C(=O)N(c2ccc(C)cc2)C(=O)N1Cc1ccc(C)cc1 (configuration not stated),-21.6,-1.9%,4.4%,12.5%,nt
SMILES,HCMV antiviral,Vaccinia mCherry,FMDV antiviral,Vaccinia Venus,HCV inh
COc1ccc(C(=O)NCc2ccc3c(c2)CCN3C(=O)c2ccc(C)cc2)cc1,?,-1.2%,-15.1%,-18.9%,nt
O=C(C1CCN(S(=O)(=O)c2cccc3cccnc23)CC1)N1CCN(c2ccccn2)CC1,-12.0,-19.9%,?,-5.9%,12.0%
Cc1ccccc1-n1c(SCC(=O)NCC2CCCO2)nc2c([nH]c3ccccc32)c1=O (configuration not stated),-36.7,-12.1%,-5.7%,-5.4%,-12.5%
CCNC(=O)C1(C)CCCN(Cc2ccc(-c3ccccn3)cc2)C1 (configuration not stated),-100.1*,24.2%,-15.9%,-10.9%,nt
CCOC(=O)Nc1cc(=O)c([N+](=O)[O-])c(N)[nH]1,9.5,nt,nt,nt,nt
Cc1ccc(OCC(=O)N2CCc3ccccc3C2)cc1,1.4,nt,32.4%,nt,2.5%
CCCC(=O)Nc1nnc(SCc2cc(=O)c3cc(C)ccc3[nH]2)s1,-12.2,-16.2%,?,-8.5%,nt
Cc1ccc(C(=O)N(CCN(C)C)CC2CCCN(Cc3ccccc3F)C2)cc1C (configuration not stated),?,-8.9%,-21.9%,-24.0%,11.2µM*
C=CCNc1ncnc2c1[nH]c1ccc(C)cc12,-68.1*,?,nt,?,?
COCCN=C1N[C@@H](c2cccc(C(F)(F)F)c2)C(C(=O)OC)=C(C)N1Cc1ccccc1,-6.3,i,-23.7%,-22.2%,38.6%
COc1ccc(C(=O)Nc2ccc(C3=NNC(=O)CC3C)cc2NC(=O)c2ccc(OC)cc2)cc1 (configuration not stated),8.3,?,-0.2%,-14.1%,10µM*
O=C(NCc1ccco1)c1ccc(C(=O)NCc2ccco2)cc1,-68.7*,i,0.0%,-4.6%,18.0%
Oc1cc(NCc2ccc(Cl)cc2)cc2cccnc12,-39.3,nt,-10.8%,nt,nt
Cc1ccc2c(COC(=O)C3=COCCO3)cc(=O)oc2c1,59.9,-3.4%,6.7%,-7.7%,0.7%
C1=Cc2ccccc2/C1=C\c1ccc2c(c1)OCO2,nt,-14.8%,nt,-14.4%,nt
Cc1noc(C)c1-c1nccc(NC2CC2)n1,nt,nt,2.3%,nt,nt
CC(C)[C@@]1(c2ccc(Cl)cc2)ON(c2ccccc2C(F)(F)F)C1=O,nt,nt,nt,nt,-11.9%
CCC(=O)Nc1cccc(C(=O)/C=C/c2cccs2)c1,-61.6*,-14.5%,10.9%,-27.3%,?
NS(=O)(=O)c1ccc(CCNC(=O)CNC(=O)COc2ccccc2)cc1,-7.2,nt,-1.2%,nt,17.7%
COc1ccc(O)c(C=Nc2cc(NC(C)=O)c(Cl)cc2Cl)c1,-102.4*,i,10.5%,-9.7%,-4.4%
COC(=O)[C@@H]1C[C@@]2(O)[C@@H](O)[C@@H](O)[C@@H](O)C[C@H]2N1Cc1cc(OC)cc(OC)c1,-99.6*,i,15.7%,-11.8%,0.501µM*
